From the supplement of paper PMC3334620
The full ranking holds about 33,000 sequences; the median of “E-score (-0.5 to 0.5)” is about -0.016, and the highest 2% start at about 0.32. The entries come from a sample that favours the highest values as a whole.

biological target: T1, Stp1 (UniProt B3LFK1); experiment: PBM E-score (8-mer binding enrichment) (E-score (-0.5 to 0.5)); higher = stronger / more preferred TF binding; details: protein concentration: 200 nM; construct: GST-full length
T1 sequence: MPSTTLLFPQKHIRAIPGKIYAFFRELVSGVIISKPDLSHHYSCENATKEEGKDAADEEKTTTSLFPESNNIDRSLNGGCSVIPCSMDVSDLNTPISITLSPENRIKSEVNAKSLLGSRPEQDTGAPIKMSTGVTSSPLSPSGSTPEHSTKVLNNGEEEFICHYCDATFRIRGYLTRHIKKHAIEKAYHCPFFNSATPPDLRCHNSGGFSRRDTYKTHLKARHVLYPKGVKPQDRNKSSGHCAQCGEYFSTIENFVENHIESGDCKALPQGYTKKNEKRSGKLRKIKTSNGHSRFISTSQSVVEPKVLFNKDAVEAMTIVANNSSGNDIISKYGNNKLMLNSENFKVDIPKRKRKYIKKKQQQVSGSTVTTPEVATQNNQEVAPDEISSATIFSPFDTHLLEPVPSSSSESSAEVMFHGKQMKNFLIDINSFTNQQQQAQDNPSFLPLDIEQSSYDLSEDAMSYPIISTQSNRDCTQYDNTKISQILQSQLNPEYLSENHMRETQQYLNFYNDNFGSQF
Method: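 Universal 'all 10-mer' protein binding microarrays (Agilent AMADID 015681) probed with GST-tagged S. cerevisiae TFs (full-length or DBD) made by in vitro transcription/translation (PURExpress), about 100-200 nM. Bound TF was detected with fluorescent anti-GST. Each ungapped 8-mer (which stands for itself and its reverse complement) is scored by the PBM enrichment score (E-score), a modified Wilcoxon-Mann-Whitney statistic from -0.5 to +0.5, computed with the Universal PBM Analysis Suite. Scale: above 0.35 generally sequence-specific binding.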

Sequence | PBM E-score
TCCGTGCA | 0.258
ATCTAGCG | -0.0611
CACGGCAG | 0.428
CACCTCAA | 0.0958
CAACGGCC | 0.173
CGCGCGAG | 0.239
AGCCGAAC | -0.0533
GCGCCTAC | 0.35
GTAGAGTA | 0.0935
AGGCCGTA | 0.298
AAAGAACA | -0.0165
GCCGCAAC | 0.366
GGGGCAGA | -0.0961
AAGGCTCG | -0.0294
CCCGTACA | -0.0395
AAAGCCGC | 0.369
CTGAAAGC | 0.0435
ATCTTCAT | -0.0473
CACCTCCG | -0.0858
CTGCTTAC | -0.0697
CCGCGGGA | 0.218
AGACGTCT | -0.219
ATGCCGGA | 0.0395
AAGAGTAC | -0.0411
ACGCGGAG | 0.111

Sequence | PBM E-score
CATGGTTA | 0.105
TAGCTGAA | -0.0818
CGGCGTGC | 0.316
GTACGGGA | 0.0383
AGGCAAAC | 0.118
ACGAGGCG | 0.457
GAGACGGA | 0.065
AGGCATAC | 0.0863
CAGCTCTC | -0.325
ACTGGAAG | -0.2
AAGAAGCC | 0.232
CGGCATAA | 0.358
AGGCGTCC | -0.0371
GCAACGGA | 0.228
CCAACATC | -0.127
AGGCATCC | -0.0829
AAACTGCG | -0.0893
ACAAGTGC | -0.127
GTGCTGCA | 0.0505
ACCTAGAT | -0.159
ATCATAAC | 0.161
CACCGTAG | -0.0209
ATCTCTTG | -0.137
CCGCGTCG | 0.355
CGGCACTA | 0.446

Sequence | PBM E-score
AATTTGGG | -0.0818
AAAGCAAC | 0.0791
CCTGGGCC | -0.181
GTCTAAGA | 0.0284
ATCTCCTA | -0.214
CGATAGGC | 0.135
GGCACGAA | 0.389
AAGGAGCT | -0.235
ATATCGAG | 0.123
CTAAGAGC | -0.0921
CACTTAGC | 0.0853
AGAGGGCG | 0.307
CTTGGCAA | -0.119
ATGCCTTA | 0.236
GCCGTATA | 0.475
AGCGCCGC | 0.481
ACATGCCC | -0.168
AAAGTGCC | 0.201
CAAGGCTC | 0.0922
AAGCCGCC | 0.177
TGGCGAAA | 0.088
GGCGCCAC | 0.384
AACAGTAC | 0.0276
CCCCCGCG | -0.0598
ACCGCGGT | -0.3

Sequence | PBM E-score
AGGGCACT | 0.239
GCCGCGTA | 0.465
ACGGCGTA | 0.448
TACGGCCA | 0.214
ATCGCCTC | 0.356
ACCGCACA | -0.0115
CCGTCATA | 0.0738
AAAGCCTC | 0.204
AAACGCCT | 0.141
ATACTCGC | -0.0916
GGCGCAAA | 0.406
ATAGTGCC | 0.311
ACTAACAT | 0.0936
CCAGTGAA | -0.0703
AACGGCGC | 0.477
CAATCCAC | -0.128
AACAGAGC | 0.00906
ATAAAGGA | -0.201
ACTTAGGC | -0.0486
CGGGCCAG | -0.159
GGGCTAGA | -0.142
AAAGCACG | 0.0591
GCGCACGC | -0.0354
GGCGCGGA | 0.337
ACAGTGCG | -0.022

Sequence | PBM E-score
GGCGCCCA | 0.311
TCGGCTAA | 0.145
AAGGCGTA | 0.234
ACGGCATG | 0.422
TAGGCACA | 0.132
GCGGCCGA | 0.139
AAGGCGGG | -0.112
ACCTTTAC | 0.0425
CAGCGGCG | 0.34
CGGCGCAA | 0.422
TGGCGCCA | 0.26
CACACGGG | 0.235
AGGTGGCA | 0.218
ATGCCTTG | 0.274
ATCCGTCA | -0.0596
AGTGGGTG | -0.0322
GAGCGGCA | 0.44
GAGGCGCA | 0.338
CAAGCGGA | -0.0234
CAACGCCG | 0.391
AGCCTTGA | -0.0777
ACGGCGAA | 0.465
AGCGCAAA | -0.0739
GTTCAAGA | 0.0574
CAAGCGGG | -0.168

Sequence | PBM E-score
GCGCTGCA | 0.232
GCGCCCCC | -0.129
AGACCGCC | -0.0258
ACTACGGC | 0.359
GACTGACC | -0.312
AGCCGCTG | 0.0781
ATAGAAAT | 0.197
ACGCCGAG | 0.0836
GCACGTGA | 0.135
AAGTCTGT | -0.193
TGGCGTAA | 0.0095
ACAGGGTA | -0.125
GCCGTCGA | 0.278
GAGGGTAA | -0.0792
AATGTAGC | -0.0806
AGCCGTAT | 0.435
ACGTGCCG | 0.39
AACTCAGA | 0.183
AACCTGTC | -0.17
TCTACCAA | -0.0725
ATCAGTTG | 0.00725
ACAGTCTA | -0.00216
GGCGGCAC | 0.446
GACACGCC | 0.105
AATACGGG | -0.0327

Sequence | PBM E-score
AGTGCCCA | 0.0772
ATACCACA | 0.0264
GGAAAGGA | -0.0901
ACGTTCCG | -0.106
GCGCGCCA | 0.268
AAGGCGAT | 0.329
CCCGCTTA | 0.0273
GTGTGTTA | 0.029
CACTGGGG | -0.231
AGGCGCTG | 0.311
CGCATCGA | 0.0903
CCGTGCAA | 0.325
CACGGGCA | 0.231
CCGGCGTA | 0.0906
GTATATTA | 0.159
CACCCACC | -0.192
ATGAGAGG | -0.118
AAGAGGCG | 0.298
ATTACGGG | -0.199
AAAGCACT | -0.0405
CTACGGCA | 0.473
TACACACA | 0.202
CCTCTCTA | -0.212
